± gives the standard deviation.

This assay concerns Streptococcus suis HE06. The assay can be described thus: percent growth relative to DMSO control; higher = less growth inhibition. The following applies: 10 µM; incubation time 18 h. The procedure:
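CLSI broth microdilution: 5x10^4 CFU of Streptococcus suis (strain P1/7 or HE06) incubated with 10 µM Pathogen Box compound in cation-adjusted Mueller Hinton broth, 37 °C, 5% CO2, 18 h. Growth read as OD600 and expressed as percent of the DMSO-treated control (100%); mean ± SD of three independent experiments.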
Take `COc1ccc(-c2nn(C(C)C)c3ncnc(N)c23)cc1OC`: the percent growth was determined as 112 ± 26%.
With `Cc1cccc(NC(=O)c2cc(S(=O)(=O)N(C)c3ccc(F)cc3)ccc2Cl)n1` the figure was 111 ± 31%; with `CNC1C(OC2C(OC3C(O)C(O)C(NC(=N)N)C(O)C3NC(=N)N)OC(C)C2(O)C=O)OC(CO)C(O)C1O` (stereo not drawn), 99.9 ± 10%.
As for `O=C(Nc1ccc(N2CCNCC2)cc1)c1ccn2ncc(-c3cccc(Cl)c3)c2n1`, the percent growth was found to be 98.9 ± 27%.
For the compound `Cc1nc(-c2ccccn2)nc(N(C)CCc2ccccc2)c1Cl`, the percent growth turned out to be 9.53 ± 8.4%.
Regarding `COc1cc2ncnc(NC3CCN(Cc4ccccc4)CC3)c2cc1OC`, the percent growth stood at 103 ± 27%.
Turning to `CC(C(=O)N1CCCC1)N1CCN(S(=O)(=O)c2ccc(C(C)(C)C)cc2)CC1` (stereo not drawn), the percent growth turned out to be 84.8 ± 24%.
As for `O=C(NCc1ccoc1)N1CCN(Cc2ccc3c(c2)OCO3)CC1`, the figure is 94 ± 5.7%; as for `CCCCS(=O)(=O)Nc1ccc2cnn(C)c2c1`, 92.3 ± 11%.
Take `CC(=O)NC[C@H]1CN(c2ccc(N3CCSCC3)c(F)c2)C(=O)O1`: the percent growth was determined as 3.44 ± 3.9%.
Take `COc1ccc2nc(C)cc(OCC(=O)Nc3ccccc3OC)c2c1`: the percent growth was 89.9 ± 9.3%.
With `COC(=O)c1cccc2oc(-c3cccc(OC)c3NC(=O)c3cc(-c4ccccc4)on3)nc12`, the percent growth worked out at 102 ± 25%.
With `O=C1Nc2ccc(Br)cc2C12NCCc1c2[nH]c2ccccc12` (stereo not drawn) the figure was 94.7 ± 15%.
As for `CC1=Nc2ccc(Cl)cc2C(O)(c2ccc(C)cc2)N1CCN1CCCCC1` (stereo not drawn), the figure is 98.9 ± 32%; as for `CC(C(=O)Nc1ccc2oc(-c3ccncc3)nc2c1)c1ccccc1` (stereo not drawn), 81.1 ± 11%.
As for `COc1cccc(-n2nnnc2S(C)(=O)=O)c1`, the figure is 88.1 ± 9.8%; as for `O=C(Nc1nc(-c2ccccn2)cs1)C1CC1c1ccccc1F` (stereo not drawn), -0.0889 ± 1.4%; as for `Cc1ccc(S(=O)(=O)N2CCN(C(=O)c3cc(-c4ccccc4)[nH]n3)CC2)cc1`, 118 ± 39%.
Turning to `Cc1cc(NC(=O)c2ccc(Oc3ccc(Cl)cc3O)o2)no1`, the percent growth is 108 ± 22%.
Regarding `O=C(COc1cccc(F)c1)Nc1nc(-c2ccccn2)cs1`, the percent growth is -0.0745 ± 0.086%.
As for `O=[N+]([O-])c1cn2c(n1)OC[C@@H](OCc1ccc(OC(F)(F)F)cc1)C2`, the figure is 110 ± 13%.
As to `CCCCc1ccc(C(=O)Nc2nccc3ccccc23)nc1`, the percent growth was found to be 32.4 ± 32%.
Consider `COc1nc2ccc(Br)cc2cc1[C@@H](c1ccccc1)[C@@](O)(CCN(C)C)c1cccc2ccccc12`, for which the percent growth turned out to be 59.8 ± 13%.
As for `Cc1nc2ccccn2c1C(=O)NCc1ccc(Cl)cc1`, the percent growth worked out at 78.1 ± 14%.
With `CC(=O)N1CCN(c2ccc(Oc3ccc(Cl)cc3O)cc2)CC1` the figure was 142 ± 58%; with `Cc1cc(C(=O)Nc2ccc(-c3ccccc3)cc2)no1`, 103 ± 36%; with `Cc1ccccc1C(=O)N1N=C(Nc2ccccc2)SC1(C)C`, 104 ± 8.3%.
As for `CCOc1ccc(-c2nc(NC(=O)CS(=O)(=O)c3ccccc3)sc2C)cc1`, the figure is 76.9 ± 15%; as for `CC1=NN(c2nc3ccccc3s2)C(=O)C1Cc1cccc2ccccc12` (stereo not drawn), 0.762 ± 0.8%.
With `CCNC(=O)C(C)Nc1nc(-c2cccnc2)nc2sc(C)c(C)c12` (stereo not drawn) the figure was 101 ± 8.4%.
With `COc1ccc(C2CC(c3cccs3)=NN2C(=O)c2ccco2)cc1OC` (stereo not drawn), the percent growth amounted to 75.4 ± 3%.
In the case of `CC(C)n1nc(-c2cc3c(Cl)cccc3[nH]2)c2c(N)ncnc21`, the percent growth came to 112 ± 45%.
Consider `CC(=O)NCC1CN(c2ccc(-c3ccc(CO)cc3)c(F)c2)C(=O)O1` (stereo not drawn), for which the percent growth is 0%.
Regarding `FC(F)(F)c1cnc(Sc2nnc(-c3ccncc3)o2)c(Cl)c1`, the percent growth is 94.8 ± 27%.
With `CCCNC(=O)N1CCC2(CC1)CC(=O)c1cc(C)ccc1O2` the figure was 87.9 ± 23%; with `CC(=O)Oc1ccccc1C(=O)Nc1ncc([N+](=O)[O-])s1`, 42.5 ± 18%.
`COc1ccc(-c2cnc3ccc(N4CCCC4)nn23)cc1OC`: the percent growth was found to be 48.8 ± 40%.
As to `O=C(NC1CC1)c1ccc(CSCc2ccccc2Cl)o1`, the percent growth stood at 83.2 ± 21%.

The values above are taken from the supplement of paper PMC7866885, “A novel bicyclic 2,4-diaminopyrimidine inhibitor of Streptococcus suis dihydrofolate reductase” (PeerJ, 2021).
